# KB-V1 MDR tox – KB-V1 MDR subline cytotoxicity. KB-V1 MDR cells viability, CellTiter-Glo, 72 h. Potency, µM (doses to about 46.1 µM), actives largely listed as cytotoxic. 400,000 tested, 3.4% active; note: potency is the fitted concentration of half-maximal effect; % is set by controls: 0 for no effect and ±100 for the full control effect; nearly all actives have a fitted effect of over 60% in size
#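 KB-V1, DMEM (no phenol red) + 10% FBS; cpd pin-transferred, titration series; 72 h, 37 degrees C; CellTiter-Glo, luminescence. Data normalized, curve-fit.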
# IL-1B inflam inh – blocks inflammasome-driven IL-1 beta release | THP-1 LPS/ATP IL-1B secretion, AlphaLISA, 16 h; stronger effect = lower value | activity change, % at 57.5 µM | 360,000 tested, 4.7% active; in the data active = activity change below about -50%; inconclusive = mostly about -30% to -49%; note: % is set by controls: 0 for no effect and ±100 for the full control effect
#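 Secreted IL-1B measured by AlphaLISA bead assay after 16 h compound exposure of THP-1 cells; compounds (final up to 57.5 uM) added 1 h before LPS (250 ng/mL) and ATP (1.25 mM) stimulation; lower signal means less secretion.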
# SW480 rereplic – inducers of DNA re-replication in SW480 colon cancer cells; SW480 DNA re-replication, Hoechst DNA content imaging, 48 h; Potency, µM (highest dose often 46.1 µM), for inactives: at the top dose re-replication activation, actives largely listed as activators; 340,000 tested, 1.8% active; AID 624297; note: potency is the fitted concentration of half-maximal effect; % of control where 0% means no effect; nearly all actives have a fitted effect of over 55% in size
#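 Hoechst fluorescence of nuclei (405 nm excitation, 500-530 nm emission) measured by plate-scanning imager after 48 hr compound exposure at 37 C; re-replication scored as increased number of nuclei with elevated intensity.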
# KB-3-1 tox – KB-3-1 parental cell cytotoxicity; KB-3-1 viability, CellTiter-Glo ATP luminescence, 72 h; Potency, µM (titrated, usually from 46.1 µM), most hits filed as cytotoxic; 400,000 tested, 1.4% active; AID 1347075; note: potency is the fitted concentration of half-maximal effect; % is set by controls: 0 for no effect and ±100 for the full control effect; nearly all actives have a fitted effect of over 60% in size
#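 Luminescent ATP read-out (CellTiter-Glo) measures survival of drug-naive KB-3-1 cells after 72 h compound exposure at 37 °C. Titration series was screened from lowest to highest concentration, with DMSO vehicle plates as background controls.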
# MCF10A rerep – induces DNA re-replication in MCF 10a normal breast cells | MCF 10A DNA re-replication, Hoechst nuclear intensity, 48 h | Potency, µM (doses to about 46.1 µM), inactives show at the top dose activity, positive = re-replication, most hits filed as activators | 350,000 tested, 2.9% active; note: potency is the fitted concentration of half-maximal effect; % of control where 0% means no effect; nearly all actives have a fitted effect of over 50% in size
# * hit, by the source's call; i = inactive; ? = inconclusive; . = not tested or not shown. Sampled rows, rich in hits. Any-hit rate of the full collection: about 9.9%. Unless noted, calls come from the whole dose curve; as a rule, active = well fitted curve in the direction sought with a large enough effect; inconclusive = small, poorly fitted or top-dose-only effect, or another doubt; inactive = no such curve, though single readings can be large; an effect the other way counts as inactive or inconclusive.
SMILES,KB-V1 MDR tox,IL-1B inflam inh,SW480 rereplic,KB-3-1 tox,MCF10A rerep
O=[N+]([O-])c1ccc(/C=N/N=C/c2ccc([N+](=O)[O-])o2)o1,8.2µM*,-101.2*,0.5%,?,2.59µM*
CCc1ccccc1NC(=O)Cn1nc2c3cc(F)ccc3n(Cc3cccc(C)c3)cc-2c1=O,i,.,.,i,.
Cc1cc(C)c2cc(CN(Cc3ccco3)C(=S)NCC3CCCO3)c(=O)[nH]c2c1 (centres undefined),i,0.0,-10.4%,i,0.0%
C/C(=N\NC(=O)c1ccccc1Cl)c1ccccn1,i,117.5,?,?,?
Nc1ccc(CSc2ccc(Cl)cc2)cc1,i,-8.6,-13.1%,i,18.1%
COc1ccc(NC(=O)Nc2nc(C(N)C3CCCCC3)cs2)cc1 (centres undefined),i,?,.,i,.
O=C(O)/C=C\C(=O)Nc1ccccc1C#Cc1ccccc1,i,-62.2*,-2.2%,i,20.8%
COc1ccc(C(=O)NNC(=S)NC(=O)/C=C/c2cccs2)cc1,?,10.7,?,?,-0.4%
CCc1cccc(NC(=O)Cn2c(=O)n(CC(=O)NCCc3ccccc3)c(=O)c3ccccc32)c1,i,.,.,i,.
O=C(/C=C/c1cccs1)NC(=S)Nc1ccccc1,i,-62.1*,2.5%,i,0.4%
c1ccc(Nc2nc(N3CCOCC3)nc(N3CCOCC3)n2)cc1,?,.,18.5%,16.4µM*,?
CC1CCC(NC(=O)CCS(=O)(=O)c2ccc3c(c2)CCN3C(=O)C2CC2)CC1 (centres undefined),i,0.0,-1.4%,i,0.8%
CN(C)c1ccc(N=Nc2ccccc2C(=O)OCC(=O)NCC2CCCCC2)cc1,7.31µM*,?,16.6%,i,18.5%
CCc1sc(C(=O)Nc2ccc3c(c2)OCO3)cc1C,i,-80.3*,14.3%,i,15.0%
CC(=O)Nc1ccc(NC(=O)c2ccc(-c3ccnn3C)c3ccoc23)cc1,i,-92.8*,.,i,.
CCN(C(=O)CSc1cc(-c2ccccc2)c2ccc(OC)cc2n1)C1CCS(=O)(=O)C1 (centres undefined),i,-61.5*,2.4%,i,?
CCC(C)c1ccccc1OCCCNC1CCCC1 (centres undefined),?,-69.7*,20.1%,i,-0.3%
COC(=O)c1sccc1NC(=O)c1cc(-c2ccc(C)cc2C)nc2ccccc12,?,11.2,2.0%,?,11.6µM*
CN1CCN(CCOCCOc2ccc(Br)cc2Cl)CC1,i,0.0,5.2%,i,?
COCCn1c(N)c(C#N)c2nc3ccccc3nc21,i,0.0,?,i,?
Cc1cccn2c(=O)c3cc(C(=O)NC4CCCC4)c(=N)n(CCc4ccccc4)c3nc12,?,27.6,4.61µM*,i,2.59µM*
Cc1cc(C)c2c(CC(=O)Nc3ccc(S(=O)(=O)N4CCCC(C)C4)cc3)coc2c1 (centres undefined),i,.,.,i,.
CCOc1ccc2nc(COC(=O)c3ccncc3)c(C(=O)c3ccccc3)[n+]([O-])c2c1,i,8.6,8.3%,i,-3.1%
CCOc1ccc(OCCCCOc2ccccc2C(C)=O)cc1,i,8.0,17.6%,i,22.3%
C=CCN(c1ccccc1OC)S(=O)(=O)c1cccc(C(=O)OCC(=O)N2CC(C)OC(C)C2)c1 (centres undefined),4.11µM*,11.4,6.6%,i,10.8%
SMILES,KB-V1 MDR tox,IL-1B inflam inh,SW480 rereplic,KB-3-1 tox,MCF10A rerep
C=CCN(CC=C)S(=O)(=O)c1ccc(NC(=S)NC(=O)C2CC2)cc1,i,7.0,115.9%,i,16.5%
O=C(Cn1cnc2c(NCc3ccccc3)ncnc21)NCc1ccc2c(c1)OCO2,i,11.9,?,i,?
Cc1ccc(CN=C2Nc3ccccc3CS2)cc1,13µM*,?,0.0%,?,?
COc1ccccc1[C@H]1C(c2cccc(C)c2)=NN(c2ccccc2)[C@@H]1CO,i,-16.1,0.326µM*,i,?
COc1ccc(OC)c(S(=O)(=O)N2CCC(C(=O)NCc3ccccn3)CC2)c1,i,3.7,0.5%,i,-0.4%
CC(=O)N1CCN(C(=O)c2cc(C)oc2C)CC1,?,13.4,-0.3%,i,?
CC(C)=CCc1cc([C@@H]2COc3c(ccc4c3C=CC(C)(C)O4)C2)c(O)cc1O,i,-51.0*,4.7%,i,5.17µM*
CC(C)OCCCn1c(=O)c2ccccc2n2c(CCC(=O)O)nnc12,i,-10.5,0.1%,i,-16.5%
COc1ccccc1-n1c(C)c(C(=O)O)c2cc(OC)c3ccccc3c21,i,36.0,-6.0%,i,-3.2%
CN(Cc1ccc(F)cc1)S(=O)(=O)c1nnc(NC(=O)c2ccc(F)cc2)s1,i,.,.,?,.
Cc1ccc(-c2nc3ccccc3o2)cc1NC(=S)NC(=O)/C=C/c1ccco1,?,-2.1,8.2µM*,13µM*,7.31µM*
CCC(=O)c1ccc(N2CCN(C(=O)c3ccc(Br)cc3)CC2)c(F)c1,14.6µM*,4.3,-1.4%,i,4.3%
Cc1ccc(-c2nn(-c3cccc(F)c3)cc2CN2CCN(c3ccccn3)CC2)o1,i,-1.8,?,i,?
CCc1nc2ccc(C(=O)NCc3cc(OC)ccc3OC)cc2nc1CC,i,.,.,i,.
Cc1cc(C)nc(N2CCCC(C(=O)Nc3ccc4c(c3)OCO4)C2)n1 (centres undefined),23.1µM*,20.0,3.3%,i,11.0%
COc1ccccc1-c1cc(NC=O)c2ncc(-c3cccc(C(C)=O)c3)n2c1,?,4.7,.,?,.
Cc1ccc(S(=O)(=O)c2nc(-c3cccc(Cl)c3)oc2NCc2ccccc2)cc1,i,.,.,i,.
CC(C)n1c(NCc2nc3ccccc3n2C)nc2ccccc21,i,-16.5,2.1%,i,4.1%
CCNc1ccc(Br)cc(C(=O)/C=C/c2ccccc2Cl)c1=O,23.1µM*,-104.3*,?,?,?
COc1ccc2cc(/C=N/NC(=O)CN(c3ccccc3C)S(=O)(=O)c3ccccc3)c(Cl)nc2c1,i,24.7,14.1%,i,?
O=C(COc1ccccc1[N+](=O)[O-])N/N=C/C=C/c1ccco1,i,0.0,-7.1%,i,-14.8%
CC1CCc2sc(NC(=O)C3CC(Cl)=CCC3C(=O)O)c(C#N)c2C1 (centres undefined),i,-12.1,-2.8%,i,17.5%
CCC(CC)C(=O)c1c[nH]c(C(=O)NCCc2ccccn2)c1,i,-10.9,3.8%,i,-3.0%
O=C(Cc1ccc(-n2cccc2)cc1)NCc1ccccc1Cl,i,-5.6,18.4µM*,?,4.11µM*
CC(C)CC1NC(=S)N(C2CCCCC2)C1=O (centres undefined),i,6.6,?,i,16.4µM*
Nc1c(C(=O)NCCN2CCOCC2)c2nc3ccccc3nc2n1CCc1ccccc1F,i,-62.8*,-1.0%,i,3.9%
COc1ccc(N2CCN(CCCNC(=O)c3cnn(-c4ccc(F)cc4)c3-n3cccc3)CC2)cc1,?,.,.,23.1µM*,.

# Screening results deposited in PubChem by National Center for Advancing Translational Sciences (NCATS).
